Experimental data: PMC11006913
Numbering of substitutions follows the chain as printed.

Key:
Assay in all cases: PBM; 200 nM protein, PBS
Settings in all cases: dsDNA, one strand shown
[1] = molecular target: NKX2-5 (Homo sapiens, UniProt P52952 125-210, R139K)
[2] = molecular target: T1, NKX2-4 (Homo sapiens, UniProt Q9H2Z4 175-261, P217L)
T1 sequence: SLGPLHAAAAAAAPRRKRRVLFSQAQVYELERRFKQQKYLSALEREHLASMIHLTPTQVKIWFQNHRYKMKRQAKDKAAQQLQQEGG

[3] = molecular target: T2, VENTX (Homo sapiens, UniProt O95231 78-163, R121Q)
T2 sequence: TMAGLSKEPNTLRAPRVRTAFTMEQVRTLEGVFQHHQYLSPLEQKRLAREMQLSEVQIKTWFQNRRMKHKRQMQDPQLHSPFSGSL

[4] = molecular target: T3, VENTX (Homo sapiens, UniProt O95231 78-163)
T3 sequence: T2 sequence with Q44R

[5] = molecular target: T4, NKX2-4 (Homo sapiens, UniProt Q9H2Z4 175-261, T231S)
T4 sequence: T1 sequence with L43P, T57S

[6] = molecular target: T5, VENTX (Homo sapiens, UniProt O95231 78-163, Y115F)
T5 sequence: T2 sequence with Y38F, Q44R

[7] = molecular target: T6, NKX2-4 (Homo sapiens, UniProt Q9H2Z4 175-261)
T6 sequence: T1 sequence with L43P

[8] = molecular target: T7, NKX2-6 (Homo sapiens, UniProt A6NCS4 118-204, R150C)
T7 sequence: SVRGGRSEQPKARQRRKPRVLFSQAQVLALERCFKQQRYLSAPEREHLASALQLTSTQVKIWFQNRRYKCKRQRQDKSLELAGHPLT

[9] = molecular target: T8, NKX2-6 (Homo sapiens, UniProt A6NCS4 118-204)
T8 sequence: T7 sequence with C33R

[10] = molecular target: T9, NKX2-4 (Homo sapiens, UniProt Q9H2Z4 175-261, R246Q)
T9 sequence: T1 sequence with L43P, R72Q

[11] = molecular target: T10, NKX2-6 (Homo sapiens, UniProt A6NCS4 118-204, F151L)
T10 sequence: T7 sequence with C33R, F34L

[12] = molecular target: NKX3-2 (Homo sapiens, UniProt P78367 192-278, P234S)
[13] = molecular target: NKX2-5 (Homo sapiens, UniProt P52952 125-210)
[14] = molecular target: NKX3-2 (Homo sapiens, UniProt P78367 192-278)
[15] = molecular target: HOXB4 (Homo sapiens, UniProt P17483 148-234)
[16] = molecular target: HOXB4 (Homo sapiens, UniProt P17483 148-234, V174I)
Sequence of HOXB4 (Homo sapiens, UniProt P17483 148-234, V174I) (P17483 148-234 V174I): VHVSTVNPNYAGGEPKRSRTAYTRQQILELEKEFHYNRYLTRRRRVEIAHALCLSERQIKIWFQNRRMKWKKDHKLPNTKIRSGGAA

Sequence of HOXB4 (Homo sapiens, UniProt P17483 148-234) (P17483 148-234): as the sequence (P17483 148-234 V174I) above, with I27V counted along it
Sequence of NKX2-5 (Homo sapiens, UniProt P52952 125-210) (P52952 125-210): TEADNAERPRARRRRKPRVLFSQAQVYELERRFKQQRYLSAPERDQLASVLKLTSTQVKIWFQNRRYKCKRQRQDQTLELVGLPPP
Sequence of NKX3-2 (Homo sapiens, UniProt P78367 192-278) (P78367 192-278): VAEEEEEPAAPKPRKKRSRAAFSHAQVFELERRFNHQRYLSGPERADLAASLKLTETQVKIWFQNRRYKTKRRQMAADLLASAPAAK
Sequence of NKX2-5 (Homo sapiens, UniProt P52952 125-210, R139K) (P52952 125-210 R139K): as the sequence (P52952 125-210) above, with R15K counted along it
Sequence of NKX3-2 (Homo sapiens, UniProt P78367 192-278, P234S) (P78367 192-278 P234S): as the sequence (P78367 192-278) above, with P43S counted along it

Sequence | binding signal [1] | binding signal [2] | binding signal [3] | binding signal [4] | binding signal [5] | binding signal [6] | binding signal [7] | binding signal [8] | binding signal [9] | binding signal [10] | binding signal [11] | binding signal [12] | binding signal [13] | binding signal [14] | binding signal [15] | binding signal [16]
GCACTTAA | 13.1 upbm affinity estimate (log intensity, higher = more binding, comparable within an allelic series) | 12.6 upbm affinity estimate (log intensity, higher = more binding, comparable within an allelic series) | 10.2 upbm affinity estimate (log intensity, higher = more binding, comparable within an allelic series) | 10.9 upbm affinity estimate (log intensity, higher = more binding, comparable within an allelic series) | 13 upbm affinity estimate (log intensity, higher = more binding, comparable within an allelic series) | 10.3 upbm affinity estimate (log intensity, higher = more binding, comparable within an allelic series) | 12.5 upbm affinity estimate (log intensity, higher = more binding, comparable within an allelic series) | 12 upbm affinity estimate (log intensity, higher = more binding, comparable within an allelic series) | 13.8 upbm affinity estimate (log intensity, higher = more binding, comparable within an allelic series) | 13.2 upbm affinity estimate (log intensity, higher = more binding, comparable within an allelic series) | 11.6 upbm affinity estimate (log intensity, higher = more binding, comparable within an allelic series) | 12.9 upbm affinity estimate (log intensity, higher = more binding, comparable within an allelic series) | 13 upbm affinity estimate (log intensity, higher = more binding, comparable within an allelic series) | 13.1 upbm affinity estimate (log intensity, higher = more binding, comparable within an allelic series) | – | –
CGGACCCG | 8.84 upbm affinity estimate (log intensity, higher = more binding, comparable within an allelic series) | – | – | – | – | – | – | – | – | – | – | – | 8.79 upbm affinity estimate (log intensity, higher = more binding, comparable within an allelic series) | – | 8.04 upbm affinity estimate (log intensity, higher = more binding, comparable within an allelic series) | 7.9 upbm affinity estimate (log intensity, higher = more binding, comparable within an allelic series)
ACACTTAT | 12.7 upbm affinity estimate (log intensity, higher = more binding, comparable within an allelic series) | 12.6 upbm affinity estimate (log intensity, higher = more binding, comparable within an allelic series) | – | – | 12.9 upbm affinity estimate (log intensity, higher = more binding, comparable within an allelic series) | – | 12.4 upbm affinity estimate (log intensity, higher = more binding, comparable within an allelic series) | 11.9 upbm affinity estimate (log intensity, higher = more binding, comparable within an allelic series) | 13.6 upbm affinity estimate (log intensity, higher = more binding, comparable within an allelic series) | 13.1 upbm affinity estimate (log intensity, higher = more binding, comparable within an allelic series) | 11.1 upbm affinity estimate (log intensity, higher = more binding, comparable within an allelic series) | 12.5 upbm affinity estimate (log intensity, higher = more binding, comparable within an allelic series) | 12.6 upbm affinity estimate (log intensity, higher = more binding, comparable within an allelic series) | – | – | –
CTACTTAA | 12.4 upbm affinity estimate (log intensity, higher = more binding, comparable within an allelic series) | 12.5 upbm affinity estimate (log intensity, higher = more binding, comparable within an allelic series) | – | – | 12.9 upbm affinity estimate (log intensity, higher = more binding, comparable within an allelic series) | – | 12.4 upbm affinity estimate (log intensity, higher = more binding, comparable within an allelic series) | 11.5 upbm affinity estimate (log intensity, higher = more binding, comparable within an allelic series) | 13.6 upbm affinity estimate (log intensity, higher = more binding, comparable within an allelic series) | 13 upbm affinity estimate (log intensity, higher = more binding, comparable within an allelic series) | 10.6 upbm affinity estimate (log intensity, higher = more binding, comparable within an allelic series) | – | 12.3 upbm affinity estimate (log intensity, higher = more binding, comparable within an allelic series) | – | – | –
CCACTTAA | 13.4 upbm affinity estimate (log intensity, higher = more binding, comparable within an allelic series) | 12.8 upbm affinity estimate (log intensity, higher = more binding, comparable within an allelic series) | – | – | 13.2 upbm affinity estimate (log intensity, higher = more binding, comparable within an allelic series) | – | 12.7 upbm affinity estimate (log intensity, higher = more binding, comparable within an allelic series) | 12.3 upbm affinity estimate (log intensity, higher = more binding, comparable within an allelic series) | 14.1 upbm affinity estimate (log intensity, higher = more binding, comparable within an allelic series) | 13.3 upbm affinity estimate (log intensity, higher = more binding, comparable within an allelic series) | 11.5 upbm affinity estimate (log intensity, higher = more binding, comparable within an allelic series) | 13.2 upbm affinity estimate (log intensity, higher = more binding, comparable within an allelic series) | 13.2 upbm affinity estimate (log intensity, higher = more binding, comparable within an allelic series) | 13.3 upbm affinity estimate (log intensity, higher = more binding, comparable within an allelic series) | – | –
ACCACTTA | 13.2 upbm affinity estimate (log intensity, higher = more binding, comparable within an allelic series) | 12.7 upbm affinity estimate (log intensity, higher = more binding, comparable within an allelic series) | – | – | 13.1 upbm affinity estimate (log intensity, higher = more binding, comparable within an allelic series) | – | 12.6 upbm affinity estimate (log intensity, higher = more binding, comparable within an allelic series) | 12.3 upbm affinity estimate (log intensity, higher = more binding, comparable within an allelic series) | 14 upbm affinity estimate (log intensity, higher = more binding, comparable within an allelic series) | 13.2 upbm affinity estimate (log intensity, higher = more binding, comparable within an allelic series) | 11.4 upbm affinity estimate (log intensity, higher = more binding, comparable within an allelic series) | 13.3 upbm affinity estimate (log intensity, higher = more binding, comparable within an allelic series) | 13.1 upbm affinity estimate (log intensity, higher = more binding, comparable within an allelic series) | 13.3 upbm affinity estimate (log intensity, higher = more binding, comparable within an allelic series) | – | –
CACGCGTG | 8.8 upbm affinity estimate (log intensity, higher = more binding, comparable within an allelic series) | – | – | – | – | – | – | – | – | – | – | – | 8.74 upbm affinity estimate (log intensity, higher = more binding, comparable within an allelic series) | – | 7.77 upbm affinity estimate (log intensity, higher = more binding, comparable within an allelic series) | 7.9 upbm affinity estimate (log intensity, higher = more binding, comparable within an allelic series)
CCCGGCGG | 8.56 upbm affinity estimate (log intensity, higher = more binding, comparable within an allelic series) | – | – | – | – | – | – | – | – | – | – | – | 8.58 upbm affinity estimate (log intensity, higher = more binding, comparable within an allelic series) | – | 7.64 upbm affinity estimate (log intensity, higher = more binding, comparable within an allelic series) | 7.61 upbm affinity estimate (log intensity, higher = more binding, comparable within an allelic series)
